Screening data: PubChem, several laboratories
CYP2C19 act = activators of human cytochrome P450 2C19; recombinant CYP2C19, luciferin-H EGE luminescence; stronger effect = higher value; 0 = fully inhibited enzyme, 1 = untreated enzyme; 96,000 tested, under 10 active; P33261; activation factor at 5 µM;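 active = activation factor of at least 2 at 5 µM in the primary screen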;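 also: 0 = wells with 2.5 mM tranylcypromine and 1 = vehicle-only wells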
PTK2B oligo ant = antagonists of human Pyk2 oligomerization; Q14289; Q293 cells, Pyk2 FERM NanoBiT luminescence; stronger effect = lower value; z-score (the deposit names both 25 µM and 10 µM); 99,000 tested, 0.83% active;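 active = Z-score of -3 or lower, scaled per plate to the spread of control and sample wells; inactive = z-score above -3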;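 also: negative z-score means lost luminescence so less FERM oligomerization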
Cav3 T inh = human Cav3.2 channel inhibition, primary screen; O95180; Cav3.2-expressing cells, Fluo-4 calcium fluorescence FDSS; stronger effect = lower value; B-score at 10 µM; 100,000 tested, 4% active;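 active = single-dose well whose peak fluorescence ratio is a statistical outlier from its plate by either plate-standardised score or position-corrected B-score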
Target sequence (O95180 whole entry, looked up): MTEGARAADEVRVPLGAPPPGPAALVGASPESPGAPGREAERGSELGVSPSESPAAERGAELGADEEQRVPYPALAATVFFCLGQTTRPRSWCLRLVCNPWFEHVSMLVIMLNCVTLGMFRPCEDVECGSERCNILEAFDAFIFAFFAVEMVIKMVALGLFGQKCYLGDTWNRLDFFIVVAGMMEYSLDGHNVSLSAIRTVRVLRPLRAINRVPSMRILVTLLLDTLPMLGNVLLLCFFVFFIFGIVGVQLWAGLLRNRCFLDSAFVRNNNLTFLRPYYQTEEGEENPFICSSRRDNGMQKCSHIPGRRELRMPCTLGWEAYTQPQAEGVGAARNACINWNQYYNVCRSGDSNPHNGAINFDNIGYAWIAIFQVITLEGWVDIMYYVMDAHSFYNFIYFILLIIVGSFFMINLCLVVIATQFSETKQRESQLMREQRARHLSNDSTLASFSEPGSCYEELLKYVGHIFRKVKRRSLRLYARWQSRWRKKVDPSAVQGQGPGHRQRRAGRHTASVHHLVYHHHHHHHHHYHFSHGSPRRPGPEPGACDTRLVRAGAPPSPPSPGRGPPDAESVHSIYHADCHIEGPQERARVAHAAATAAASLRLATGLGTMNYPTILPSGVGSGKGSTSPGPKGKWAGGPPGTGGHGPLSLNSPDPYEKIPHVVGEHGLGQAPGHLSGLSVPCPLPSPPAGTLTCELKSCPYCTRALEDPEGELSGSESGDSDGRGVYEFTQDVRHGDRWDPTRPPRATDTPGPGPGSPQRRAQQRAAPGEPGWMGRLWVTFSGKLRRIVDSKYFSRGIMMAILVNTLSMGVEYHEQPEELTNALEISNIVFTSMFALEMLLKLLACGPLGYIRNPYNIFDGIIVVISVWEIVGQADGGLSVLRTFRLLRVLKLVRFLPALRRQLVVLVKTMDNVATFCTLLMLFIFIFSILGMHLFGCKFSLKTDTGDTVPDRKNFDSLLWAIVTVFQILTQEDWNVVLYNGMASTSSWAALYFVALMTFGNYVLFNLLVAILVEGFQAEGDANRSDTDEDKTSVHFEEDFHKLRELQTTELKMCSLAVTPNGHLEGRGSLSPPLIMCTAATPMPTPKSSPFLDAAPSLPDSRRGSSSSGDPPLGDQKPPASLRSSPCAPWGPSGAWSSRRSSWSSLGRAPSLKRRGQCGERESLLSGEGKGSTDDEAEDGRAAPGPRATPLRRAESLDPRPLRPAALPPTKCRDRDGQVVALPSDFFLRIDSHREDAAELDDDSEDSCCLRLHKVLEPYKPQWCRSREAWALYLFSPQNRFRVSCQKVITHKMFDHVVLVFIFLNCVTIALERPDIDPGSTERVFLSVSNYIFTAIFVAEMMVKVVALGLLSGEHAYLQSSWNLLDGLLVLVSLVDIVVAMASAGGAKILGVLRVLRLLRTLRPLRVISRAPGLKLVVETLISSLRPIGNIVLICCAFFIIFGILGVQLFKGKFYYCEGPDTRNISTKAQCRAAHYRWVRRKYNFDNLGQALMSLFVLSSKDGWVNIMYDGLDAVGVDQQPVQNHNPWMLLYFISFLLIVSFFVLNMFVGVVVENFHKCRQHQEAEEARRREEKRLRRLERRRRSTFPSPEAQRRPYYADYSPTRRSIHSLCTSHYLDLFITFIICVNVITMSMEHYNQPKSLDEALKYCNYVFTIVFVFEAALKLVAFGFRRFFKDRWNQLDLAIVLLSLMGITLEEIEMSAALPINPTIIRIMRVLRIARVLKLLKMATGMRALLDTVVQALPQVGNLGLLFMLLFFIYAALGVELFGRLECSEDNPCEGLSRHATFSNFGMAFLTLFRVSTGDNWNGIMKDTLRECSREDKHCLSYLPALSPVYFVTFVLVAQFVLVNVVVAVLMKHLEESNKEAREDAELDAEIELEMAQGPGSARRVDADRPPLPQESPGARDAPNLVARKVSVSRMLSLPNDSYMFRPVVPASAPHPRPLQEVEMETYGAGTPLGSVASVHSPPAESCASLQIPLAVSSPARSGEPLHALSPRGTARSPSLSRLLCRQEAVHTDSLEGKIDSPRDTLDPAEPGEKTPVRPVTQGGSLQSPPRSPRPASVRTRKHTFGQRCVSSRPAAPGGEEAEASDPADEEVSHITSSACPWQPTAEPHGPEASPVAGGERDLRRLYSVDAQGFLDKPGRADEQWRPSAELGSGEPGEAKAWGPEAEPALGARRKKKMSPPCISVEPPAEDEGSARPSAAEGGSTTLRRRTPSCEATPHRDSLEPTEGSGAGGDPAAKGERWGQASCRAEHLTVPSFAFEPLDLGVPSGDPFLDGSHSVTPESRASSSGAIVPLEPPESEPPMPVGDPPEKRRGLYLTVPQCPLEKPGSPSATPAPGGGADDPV
CYP2C9 inhib = human CYP2C9 inhibition; AID 777; 96,000 tested, 20% active; inhibition, % at 5 µM; CYP2C9 Supersomes, luciferin-H conversion, luminescence; P11712;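 active = blocking of liver enzyme CYP2C9 beyond about 50% at 5 µM, limit read from the data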
CYP2C9 activ = CYP2C9 (human) activation; activation factor at 5 µM; 96,000 tested, 1.4% active; recombinant CYP2C9, luciferin-H conversion, luminescence; stronger effect = higher value; factor 1 = untreated enzyme, 0 = blocked;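 active = activation factor of 2 or more for CYP2C9 at a 5 µM dose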;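 also: 0 = sulfaphenazole-blocked wells and 1 = vehicle-only wells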
CYP2C19 inhib = blocks human cytochrome P450 2C19. inhibition, % at 5 µM. P33261. 96,000 tested, 21% active. CYP2C19 Supersomes, luciferin-H EGE luminescence, 30 min;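 active = CYP2C19 inhibition above a set limit at 5 µM in the primary screen, cut at about 50% in these data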;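 also: plate controls were negative control wells for no effect and 2.5 mM tranylcypromine positive control for full effect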
Numbers without * were called inactive; nt = not tested or not shown. Shown are actives, neighbours in structure and some others; about 27% of the full set was active somewhere.

SMILES | CYP2C19 act | PTK2B oligo ant | Cav3 T inh | CYP2C9 inhib | CYP2C9 activ | CYP2C19 inhib
CN(C)c1ccc(-c2ccccc2)nn1 | 0.4 | 0.99 | 0.99 | 19 | 0.8 | 58*
O=C1c2cccc3cccc(c23)C(=O)N1c1ccc2ncccc2c1 | nt | -1.1 | 0.48 | nt | nt | nt
C/C(=N\NC(=O)c1nn(C)cc1Br)c1cccc(NC(=O)C2CCCC2)c1 | 0.7 | -0.21 | 2.4 | -62 | 1.6 | 28
CCN(CC)c1ccc(NC(=O)CN2CCN(c3ccccc3F)CC2)cc1 | 0.4 | -0.66 | -1.4 | 46 | 0.5 | 55*
COc1ccc(Cn2nnnc2CN(Cc2cc3cccc(C)c3[nH]c2=O)C2CCCC2)cc1 | 0.5 | 1.8 | -0.29 | 61* | 0.4 | 47
COc1ccc(-c2nc(CS(=O)CC(=O)NC3CCCc4ccccc43)c(C)o2)cc1OC (centres undefined) | 0.4 | nt | -0.48 | 88* | 0.1 | 56*
O=c1ccnc(SCc2ccccc2Cl)[nH]1 | 1 | 0.57 | -0.39 | 60* | 0.4 | -2
CCOC(=O)C1CCN(c2c([N+](=O)[O-])c(C(Cl)Cl)nn2-c2ccccc2)CC1 | 0.8 | 0.19 | -0.7 | 12 | 0.9 | 18
O=C(C[n+]1cccc(NC(=O)c2ccccc2)c1)c1ccc(NC(=O)c2ccccc2)cc1 | 0.9 | -0.16 | nt | 4 | 1 | 13
CCn1c2ccccc2c2cc(C3C(C#N)=C(N)OC4=C3C(=O)CC(C)(C)C4)ccc21 (centres undefined) | 1 | nt | nt | 57* | 0.4 | 2
Cc1cc(C)n2nc(NCc3cccc(Br)c3)nc2n1 | 0.4 | -0.2 | 0.041 | 25 | 0.7 | 64*
COc1ccccc1CNC(=O)CSc1nc2nc(C)cc(C)n2n1 | 1.1 | 0.05 | 0.56 | -32 | 1.3 | -7
FC(F)(F)c1nnc2c(Sc3ccccc3)nc3ccc(Cl)cc3n12 | 0.5 | 0.68 | 0.16 | 26 | 0.7 | 50*
CCCCn1c(NCc2ccccc2O)nc2ccccc21 | 0.5 | nt | -3.9 | 30 | 0.7 | 50
O=C(Cn1c(SCC(=O)N2CCCc3ccccc32)nc2ccccc21)N1CCCC1 | nt | -0.22 | 1.2 | nt | nt | nt
CC(=O)c1nn(-c2cccc(Cl)c2)cc1C(=O)c1ccco1 | 0.9 | -0.58 | 0.37 | -21 | 1.2 | 6
CCOc1ccccc1N(C(=O)c1ccco1)C(C(=O)NC1CCCC1)c1cccnc1 (centres undefined) | 0.4 | -0.57 | 0.51 | 17 | 0.8 | 56*
C#CC(=O)N(c1cccc(OC)c1)C(C(=O)NC1CCCC1)c1cccs1 (centres undefined) | 0.4 | -2.5 | 0.74 | 24 | 0.8 | 57*
CCCC(c1nnnn1Cc1ccco1)N1CCN(C2CCCC2)CC1 (centres undefined) | 0.8 | 1.1 | -0.21 | 8 | 0.9 | 23
C=CCOC(=O)C1C(=O)CC(C)(O)C(C(=O)OCC=C)C1c1ccc(OCC)cc1 (centres undefined) | 0.8 | -0.68 | nt | 22 | 0.8 | 22
CCCc1cc(N2CCN(C(=O)c3ccco3)CC2)n2c(nc3ccccc32)c1C#N | 0.8 | -0.08 | 0.51 | 76* | 0.2 | 18
COc1ccc(C2CC(=O)c3cnc(NC(=O)c4ccccc4OC)nc3C2)c(OC)c1 (centres undefined) | nt | -2 | -0.88 | nt | nt | nt
COc1ccccc1NC(=S)NNC(=O)c1c(Cl)c(C)nn1C | 0.9 | 1.6 | 0.3 | 66* | 0.3 | 7
COc1ccc(S(=O)(=O)N(C)CC(=O)NCc2cccnc2)cc1C | 0.2 | 0.68 | 0.26 | -84 | 1.8 | 80*
Cc1ccccc1S(=O)(=O)Cc1ccc(C(=O)NC(C)c2ccc3c(c2)OCCO3)o1 (centres undefined) | 0 | nt | -1.5 | 98* | 0 | 99*
SMILES | CYP2C19 act | PTK2B oligo ant | Cav3 T inh | CYP2C9 inhib | CYP2C9 activ | CYP2C19 inhib
COc1cccc(N=C2SC(C(=O)Nc3ccccc3F)CC(=O)N2C)c1 (centres undefined) | 0.6 | 0.27 | -1 | 62* | 0.4 | 36
Cc1cc(-c2nsc(=O)o2)c(S(C)(=O)=O)s1 | 0.9 | 0.33 | nt | 17 | 0.8 | 10
CC12CCC(C(=O)Nc3ccccc3)(C/C1=N\O)C2(C)C (centres undefined) | 0.2 | 2.8 | -0.14 | 1 | 1 | 78*
Cc1ccc(C(=O)CSc2cc(C)nc(SCC(=O)c3ccccc3)n2)cc1 | 0.7 | -1.9 | -1.5 | 73* | 0.3 | 33
COc1cccc(OC)c1OCCCSc1nc(C)cc(=O)[nH]1 | 1 | 1.4 | 0.49 | 1 | 1 | 3
COc1ccc(S(=O)(=O)N(C)CC(=O)NC2CCCC2)cc1Cl | 0.4 | 0.29 | 0.054 | -77 | 1.8 | 55*
CCC1CCC(NC2CCCCNC2=O)CC1 (centres undefined) | 1.1 | 1.4 | 0.2 | -14 | 1.1 | -7
Cc1ccc(-c2nc3cccnc3s2)cc1NS(C)(=O)=O | nt | nt | 1 | nt | nt | nt
CN(Cc1ccccc1)C(=O)[C@H]1CCC(=O)N1Cc1ccco1 | 0.7 | 0.43 | 1.1 | 25 | 0.8 | 28
CCn1cc(C(=O)C(F)(F)F)c2ccccc21 | 0.9 | 0.31 | -1.3 | -131 | 2.3* | 7
N#CCCn1cc(/C=N/O)c(-c2ccc(-c3ccccc3)cc2)n1 | 1.1 | -4.1* | -0.44 | 15 | 0.8 | -6
Cc1occc1C(=O)NNC(=S)Nc1ccccc1 | 0.6 | 0.04 | 0.67 | 18 | 0.8 | 45
Cc1ccc(CNC(=O)c2c(C)cc(=O)oc2C)cc1 | 1 | 0.63 | -0.25 | 51* | 0.5 | 5
COc1ccc(Cn2nnnc2C(c2cc(OC)ccc2OC)N2CCC(C(N)=O)CC2)cc1 (centres undefined) | 0.6 | 0.86 | nt | 4 | 1 | 38
Cc1ccccc1NS(=O)(=O)c1ccc(OCC(=O)N2CCCCC2)cc1 | 0.8 | 0.03 | 0.92 | 2 | 1 | 22
COc1ccc(Cl)cc1NC(=O)COc1cccc(-n2cnnn2)c1 | 0.7 | 0.45 | -0.13 | -234 | 3.3* | 29
O=C(Nc1ccc2c(c1)OCO2)C1CCN(S(=O)(=O)c2ccc3c(c2)OCCO3)CC1 | 1.1 | 0.45 | 0.56 | -25 | 1.2 | -6
O=C(NCCN1CCOCC1)c1ccc(-c2ccccc2)cc1 | 1.2 | 2 | 1.6 | -11 | 1.1 | -16
COc1ccc(OC)c(CCNC(=O)CS(=O)(=O)Cc2nc(-c3ccccc3C)oc2C)c1 | 0.3 | 1.3 | nt | 50 | 0.5 | 66*
CC(C)(C)NC(=O)c1ccc(Sc2ccccc2)c([N+](=O)[O-])c1 | 0.3 | -0.75 | -1.1 | 92* | 0.1 | 70*
CC1CCCCC12NC(=O)N(CC(=O)Nc1sc3c(c1C(N)=O)CCC3)C2=O (centres undefined) | 0.8 | 0.57 | nt | 70* | 0.3 | 23
Nc1nc(=S)[nH]c2c1C1(CCCCC1)Cc1ccccc1-2 | nt | 1.4 | nt | nt | nt | nt
CCCC(=O)NC(Nc1ccc(S(=O)(=O)Nc2ncccn2)cc1)(C(=O)OCC)C(F)(F)F (centres undefined) | 1 | 0.25 | -0.7 | 14 | 0.9 | -3
COc1cc2c(cc1OC)-c1cc(OCc3cccnc3)nc(=O)n1CC2 | 1 | 0.79 | 0.46 | 4 | 1 | 1
O=C(NCCN1CCCC1)c1ccc(Cn2c(=S)[nH]c3cc4c(cc3c2=O)OCO4)cc1 | 0.9 | 1 | 0.21 | 11 | 0.9 | 6
